Inconclusive results are not listed. A structure can be active in one record and inactive in another. Activity calls are given as the source filed them. Rule for the calls, unless noted: active = hit-call score of the fitted dose curve at least 0.9, where 1 is the maximum; inactive = score below 0.9.
Key:
[1] = biological target: human RAR-related Orphan Receptor gamma (RORg), RORC (gene 6097) (UniProt P51449); assay: ATG_RORg_TRANS: Attagene TRANS-FACTORIAL HepG2 Assay for human RAR-related Orphan Receptor gamma (RORg) (AID 2283011; active = hit-call score of the fitted dose curve at least 0.9, where 1 is the maximum)
Chain of human RAR-related Orphan Receptor gamma (RORg), RORC (gene 6097) (P51449 whole entry, looked up, the tested form may be a part): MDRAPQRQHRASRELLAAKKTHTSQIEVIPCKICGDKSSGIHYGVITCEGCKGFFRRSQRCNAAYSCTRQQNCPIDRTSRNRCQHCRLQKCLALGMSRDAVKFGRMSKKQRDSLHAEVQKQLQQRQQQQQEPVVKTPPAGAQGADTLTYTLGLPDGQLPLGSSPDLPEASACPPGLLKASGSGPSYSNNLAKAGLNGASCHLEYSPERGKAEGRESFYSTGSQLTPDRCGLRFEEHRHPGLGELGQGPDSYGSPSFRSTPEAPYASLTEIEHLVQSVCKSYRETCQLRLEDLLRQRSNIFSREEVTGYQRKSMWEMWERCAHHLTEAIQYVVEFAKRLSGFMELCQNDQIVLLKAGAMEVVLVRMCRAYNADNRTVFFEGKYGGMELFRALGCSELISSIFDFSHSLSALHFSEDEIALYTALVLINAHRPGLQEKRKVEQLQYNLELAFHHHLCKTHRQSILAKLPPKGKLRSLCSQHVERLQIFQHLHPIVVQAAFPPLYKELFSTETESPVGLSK
Summary of the method: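 First, HepG2 liver cells were transfected with GAL4-UAS-driven reporter constructs and the RORg-Gal4 fusion. Next, they were treated with chemical for 24 h. Finally, reporter mRNA was quantified by RT-PCR and capillary electrophoresis, with upward activity fitted against DMSO.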

[2] = biological target: human Retinoid X Receptor beta (RXRb), RXRB (gene 6257) (UniProt P28702); assay: ATG_RXRb_TRANS: Attagene TRANS-FACTORIAL HepG2 Assay for human Retinoid X Receptor beta (RXRb) (AID 2283013; active = hit-call score of the fitted dose curve at least 0.9, where 1 is the maximum)
Chain of human Retinoid X Receptor beta (RXRb), RXRB (gene 6257) (P28702 whole entry, looked up, the tested form may be a part): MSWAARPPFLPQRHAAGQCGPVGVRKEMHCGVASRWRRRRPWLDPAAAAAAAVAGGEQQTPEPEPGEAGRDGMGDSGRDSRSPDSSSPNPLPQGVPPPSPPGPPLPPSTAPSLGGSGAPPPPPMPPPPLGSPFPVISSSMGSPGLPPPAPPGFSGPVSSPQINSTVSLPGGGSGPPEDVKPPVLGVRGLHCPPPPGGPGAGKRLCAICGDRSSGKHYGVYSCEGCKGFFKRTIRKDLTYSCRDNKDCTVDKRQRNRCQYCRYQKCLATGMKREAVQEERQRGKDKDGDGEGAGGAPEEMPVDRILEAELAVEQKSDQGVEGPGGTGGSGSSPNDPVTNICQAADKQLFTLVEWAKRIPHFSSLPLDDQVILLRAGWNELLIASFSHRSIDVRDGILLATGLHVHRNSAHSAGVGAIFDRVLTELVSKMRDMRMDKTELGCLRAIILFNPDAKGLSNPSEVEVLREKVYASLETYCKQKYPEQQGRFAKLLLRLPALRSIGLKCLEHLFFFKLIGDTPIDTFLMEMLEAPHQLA
Summary of the method: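 HepG2 cells transiently transfected with multiplexed reporter units driven by GAL4-UAS and exogenous chimeric NR-Gal4 proteins; treated 24 h. Reporter mRNA measured by RT-PCR, 6-FAM labelling and capillary electrophoresis; gain-of-signal fitted versus DMSO baseline.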

[3] = biological target: human Thyroid Receptor alpha (THRa1), THRA (gene 7067) (UniProt P10827); assay: ATG_THRa1_TRANS: Attagene TRANS-FACTORIAL HepG2 Assay for human Thyroid Receptor alpha (THRa1) (AID 2283014; active = hit-call score of the fitted dose curve at least 0.9, where 1 is the maximum)
Chain of human Thyroid Receptor alpha (THRa1), THRA (gene 7067) (P10827 whole entry, looked up, the tested form may be a part): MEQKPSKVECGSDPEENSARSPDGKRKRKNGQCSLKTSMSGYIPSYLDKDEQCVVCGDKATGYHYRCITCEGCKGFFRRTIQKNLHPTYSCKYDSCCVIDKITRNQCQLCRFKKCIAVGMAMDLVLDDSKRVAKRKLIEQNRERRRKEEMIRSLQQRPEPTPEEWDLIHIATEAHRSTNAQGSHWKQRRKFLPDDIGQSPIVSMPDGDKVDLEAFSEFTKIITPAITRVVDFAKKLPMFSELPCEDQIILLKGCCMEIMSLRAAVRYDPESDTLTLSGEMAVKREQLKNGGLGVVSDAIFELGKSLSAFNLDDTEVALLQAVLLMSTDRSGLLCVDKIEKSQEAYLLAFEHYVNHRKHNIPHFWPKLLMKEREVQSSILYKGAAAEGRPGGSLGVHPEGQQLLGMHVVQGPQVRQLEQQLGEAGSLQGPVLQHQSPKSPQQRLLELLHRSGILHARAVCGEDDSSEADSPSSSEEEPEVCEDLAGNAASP
Summary of the method: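 Reporter transcript induction, read by capillary electrophoresis of 6-FAM-labelled RT-PCR products, reflects activity of a transfected THRa1-Gal4 fusion in HepG2 liver cells. Cells were dosed for 24 h; activity was fitted in the positive direction against DMSO.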

[4] = read-out: E-selectin (Homo sapiens) (UniProt P16581); assay: BSK_3C_Eselectin: BioMAP Diversity Plus: 3C Assay for Eselectin Biomarker Activity (AID 2283015); conditions: primary human endothelial cells (HUVEC); actives raise or lower the signal;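 for outcome: cell surface E-selectin protein quantified by ELISA 24 h after dosing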
Summary of the method: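 ELISA read-out of E-selectin on endothelial monolayers after 24 h chemical treatment. Human umbilical vein primary cells served as the system, with DMSO defining baseline activity for bidirectional fitting.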

[5] = read-out: Interleukin-1 alpha (IL1a), IL1A (gene 3552); assay: BSK_BE3C_IL1a: BioMAP Diversity Plus: BE3C Assay for Interleukin-1 alpha (IL1a) Biomarker Activity (AID 2283016); conditions: primary human bronchial epithelial cells; actives raise or lower the signal
Summary of the method: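 Human primary bronchial epithelial cells (BE3C system) were dosed with compound and IL-1a measured by ELISA 24 h later. Activity was fitted bidirectionally against DMSO baseline; cytotoxicity was tracked in parallel cultures by SRB total-protein staining.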

[6] = read-out: Monocyte Chemoattractant Protein-1 (MCP1), CCL2 (gene 6347); assay: BSK_3C_MCP1: BioMAP Diversity Plus: 3C Assay for Monocyte Chemoattractant Protein-1 (MCP1) Biomarker Activity (AID 2283017); conditions: primary human endothelial cells (HUVEC); actives raise or lower the signal
Summary of the method: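 ELISA read-out of MCP-1 from human umbilical vein endothelial cell cultures harvested 24 h post-dosing. Gain or loss of signal was fitted relative to DMSO.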

[7] = read-out: Monocyte Chemoattractant Protein-1 (MCP1), CCL2 (gene 6347); assay: BSK_4H_MCP1: BioMAP Diversity Plus: 4H Assay for Monocyte Chemoattractant Protein-1 (MCP1) Biomarker Activity (AID 2283018); conditions: primary human endothelial cells (HUVEC); actives raise or lower the signal
Summary of the method: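 Human umbilical vein endothelial cells (4H system) dosed with chemical; MCP-1 measured by ELISA 24 h after dosing. Bidirectional curve fitting against DMSO negative control as baseline; parallel SRB total-protein staining tracks overt cytotoxicity.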

[8] = read-out: Human Leukocyte Antigen - DR isotype (HLADR), HLA-DRA (gene 3122); assay: BSK_3C_HLADR: BioMAP Diversity Plus: 3C Assay for Human Leukocyte Antigen - DR isotype (HLADR) Biomarker Activity (AID 2283019); conditions: primary human endothelial cells (HUVEC); actives raise or lower the signal;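 for outcome: ELISA of cell-surface HLA-DR on HUVEC 24 h after dosing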
Summary of the method: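 ELISA readout of surface HLA-DR on human umbilical vein endothelium, taken 24 h after chemical treatment. Gain- and loss-of-signal were both fitted relative to DMSO.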

[9] = read-out: Interleukin-8 (IL8), CXCL8 (gene 3576); assay: BSK_3C_IL8: BioMAP Diversity Plus: 3C Assay for Interleukin-8 (IL8) Biomarker Activity (AID 2283020); conditions: primary human endothelial cells (HUVEC); actives raise or lower the signal
Summary of the method: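 Primary human umbilical vein endothelial cells (3C system) were exposed to test chemical for 24 h, then IL-8 was quantified by ELISA. Responses were fitted bidirectionally against DMSO vehicle as baseline.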

[10] = biological target: Retinoic acid receptor RXR-alpha (Homo sapiens) (UniProt P19793); assay: ATG_RXRa_TRANS: Attagene TRANS-FACTORIAL HepG2 Assay for human Retinoid X Receptor alpha (RXRa) (AID 2283012; active = hit-call score of the fitted dose curve at least 0.9, where 1 is the maximum)
Chain of Retinoic acid receptor RXR-alpha (Homo sapiens) (P19793 whole entry, looked up, the tested form may be a part): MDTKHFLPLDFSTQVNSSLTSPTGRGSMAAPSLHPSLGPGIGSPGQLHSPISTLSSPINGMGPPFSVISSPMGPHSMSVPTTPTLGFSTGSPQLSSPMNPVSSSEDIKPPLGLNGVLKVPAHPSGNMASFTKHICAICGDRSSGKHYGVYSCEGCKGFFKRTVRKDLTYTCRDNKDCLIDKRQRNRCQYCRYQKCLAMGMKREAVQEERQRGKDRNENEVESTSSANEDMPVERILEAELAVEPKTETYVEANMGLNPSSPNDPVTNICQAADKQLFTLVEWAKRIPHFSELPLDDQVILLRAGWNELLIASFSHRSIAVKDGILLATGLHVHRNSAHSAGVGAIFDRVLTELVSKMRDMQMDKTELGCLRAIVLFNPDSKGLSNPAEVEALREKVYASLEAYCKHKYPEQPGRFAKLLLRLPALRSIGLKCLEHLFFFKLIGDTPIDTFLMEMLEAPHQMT
Summary of the method: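 HepG2 cells transiently transfected with multiplexed GAL4-UAS reporter units and chimeric NR-GAL4 fusions, dosed 24 h. Reporter mRNA measured by RT-PCR, FAM labelling, HpaI digestion and capillary electrophoresis; gain-of-signal fitted relative to DMSO baseline.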

Chain of E-selectin (Homo sapiens) (P16581 whole entry, looked up): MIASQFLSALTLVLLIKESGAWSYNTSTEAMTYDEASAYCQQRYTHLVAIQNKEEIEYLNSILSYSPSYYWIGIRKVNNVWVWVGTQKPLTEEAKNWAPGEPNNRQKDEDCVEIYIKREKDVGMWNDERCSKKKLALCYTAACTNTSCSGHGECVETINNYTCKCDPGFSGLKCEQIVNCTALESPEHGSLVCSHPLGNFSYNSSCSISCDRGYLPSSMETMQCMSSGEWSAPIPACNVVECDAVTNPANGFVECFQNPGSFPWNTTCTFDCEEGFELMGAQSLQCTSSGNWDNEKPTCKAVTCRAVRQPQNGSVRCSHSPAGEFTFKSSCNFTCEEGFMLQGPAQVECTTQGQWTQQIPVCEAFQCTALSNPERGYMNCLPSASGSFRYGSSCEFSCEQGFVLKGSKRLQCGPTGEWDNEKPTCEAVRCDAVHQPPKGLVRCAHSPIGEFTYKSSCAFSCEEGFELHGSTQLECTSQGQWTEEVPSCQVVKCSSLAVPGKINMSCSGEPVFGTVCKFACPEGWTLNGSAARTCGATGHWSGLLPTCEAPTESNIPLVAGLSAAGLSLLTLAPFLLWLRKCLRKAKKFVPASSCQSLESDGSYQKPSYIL

SMILES	outcome [1]	outcome [2]	outcome [3]	outcome [4]	outcome [5]	outcome [6]	outcome [7]	outcome [8]	outcome [9]	outcome [10]	AC50 [5]	AC50 [2]	AC50 [8]	AC50 [3]	AC50 [4]	AC50 [6]	AC50 [7]	AC50 [9]
CCOC(=O)COc1cc(-n2ncc(C(F)(F)F)c(C)c2=O)c(F)cc1Cl	inactive	inactive	inactive	inactive	inactive	inactive	inactive	inactive	inactive									
CCCN(CCC)C(=O)SCC	inactive	inactive	inactive	inactive	inactive	inactive	inactive	inactive	inactive	inactive								
CCCCC(CC)COC(=O)c1ccccc1C(=O)O (centres undefined)	inactive	inactive	inactive	inactive	inactive	inactive	inactive	inactive	inactive	inactive								
CCC(C)OC(=O)N1CCCCC1CCO (centres undefined)	inactive	inactive	inactive	inactive	inactive	inactive	inactive	inactive	inactive	inactive	0.981 µM (active)							
OB(O)O	inactive			inactive	inactive	inactive	inactive	inactive	inactive	inactive								
S=C(S)NCCNC(=S)S.[Mn+2].[S-]C([S-])=NCCN=C([S-])[S-].[Zn+2]	inactive	inactive	inactive	inactive	inactive	inactive	inactive	inactive	inactive	inactive		20.4 µM (active)	13.3 µM (active) [middle of 4 runs]					
CC1(C)C(C=C(Cl)Cl)C1C(=O)OCc1cccc(Oc2ccccc2)c1 (centres undefined)	inactive	inactive	inactive	inactive	inactive	inactive	inactive		inactive	inactive			5.44 µM (active)					
C#CCOC(=O)[C@@H](C)Oc1ccc(Oc2ncc(Cl)cc2F)cc1	inactive			inactive	inactive	inactive	inactive	inactive	inactive	inactive								
Cc1nn(C)c(Oc2ccccc2)c1C=NOCc1ccc(C(=O)OC(C)(C)C)cc1	inactive	inactive			inactive					inactive			3.97 µM (active)	0.109 µM (active)	20 µM (active)	14.4 µM (active)	6.16 µM (active)	9.81 µM (active)
O=C(O)C1(C(=O)Nc2ccc(Cl)cc2Cl)CC1	inactive			inactive	inactive	inactive	inactive		inactive	inactive			4.68 µM (active)					
CCCCCOC(=O)COc1cc(N2C(=O)C3=C(CCCC3)C2=O)c(F)cc1Cl	inactive	inactive		inactive	inactive	inactive	inactive		inactive	inactive			19.2 µM (active)					
C[C@]12C[C@H](O)[C@H]3[C@@H](CCC4=CC(=O)CC[C@@]43C)[C@@H]1CC[C@@H]2C(=O)CO	inactive	inactive	inactive	inactive	inactive	inactive	inactive	inactive	inactive	inactive								
O=C(O)c1ccccc1	inactive	inactive		inactive	inactive	inactive	inactive	inactive	inactive	inactive								
CCCCOC(=O)C(C)Oc1ccc(Oc2ccc(C(F)(F)F)cn2)cc1 (centres undefined)	inactive	inactive	inactive	inactive	inactive	inactive	inactive	inactive	inactive	inactive								

From PubChem BioAssay (EPA / NIEHS)
